# Results as given in PubChem BioAssay.
# The source made the active and inactive calls.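 The calls were made as follows, unless noted: active = inhibition at or above 50% at 10 µM; inactive = inhibition below 50%.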
# Experiments:
# [1] = inhibitors of TNFa-induced NFkB p65 translocation, primary screen, imaging, HUVEC, MLSMR starter and 10KST1 sets (AID 438;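 active = inhibition above 20% together with a positive visual image hit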;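 also: compound added about 3h40 before a 20 min TNFalpha stimulation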;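 as to inhibition: signal is the nuclear over cytoplasmic p65 intensity ratio per well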); conditions: HUVEC TNFa-induced p65 nuclear translocation; cell count: measured here: nuclei count (cytotoxicity indicator), at 2.08 µM; inhibition: at 2 µM, stronger effect = higher value, 0% TNFa-plus-vehicle, 100% no-TNFa wells
# [2] = inhibitors of mutant huntingtin aggregation, primary screen, imaging, exon1htt(103Q)mCFP cells, high-content imaging (AID 483;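 active = visual image review flags a hit and inhibition of aggregation exceeds 20%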;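 also: compound exposure lasted 3 days before fixation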;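 as to nuclei count: percent of the per-plate median nuclei count of sample wells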); conditions: exon1htt(103Q)mCFP cell line, aggregate imaging, at 2 µM; inhibition of aggregation: stronger effect = higher value; nuclei count: measured here: cell count, toxicity
# [3] = inhibitors of E-selectin induction by TNFa, primary screen, imaging, HUVEC, immunofluorescence, MLSMR starter and 10KST1 sets (AID 487;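 active = visually confirmed hit in the image check and inhibition above 20%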;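 as to inhibition: signal is fraction of cell area covered by stained E-selectin grains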;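 as to nuclei count: 100% = median nuclei count of all wells on the same plate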); conditions: HUVEC TNFalpha-induced E-selectin immunofluorescence imaging, at 2 µM; inhibition: stronger effect = higher value; nuclei count: measured here: cell number, toxicity
# [4] = molecular target: Voltage-gated potassium channel subunit beta-2 (Rattus norvegicus) (UniProt P62483); experiment: KvBeta enzyme negative modulators, primary screen, biochemical, NADPH fluorescence (AID 622;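 active = fluorescence slope higher than the sample average by over 3 SD, cut at about -0.22 in these data, passing the limit was not always enough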;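 also: slope of raw intensity against log time taken from 70 to 1610 s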); conditions: recombinant KvBeta, 4-cyanobenzaldehyde reduction, at 10 µM, stronger effect = higher value
# Voltage-gated potassium channel subunit beta-2 (Rattus norvegicus), sequence (P62483 whole entry, looked up): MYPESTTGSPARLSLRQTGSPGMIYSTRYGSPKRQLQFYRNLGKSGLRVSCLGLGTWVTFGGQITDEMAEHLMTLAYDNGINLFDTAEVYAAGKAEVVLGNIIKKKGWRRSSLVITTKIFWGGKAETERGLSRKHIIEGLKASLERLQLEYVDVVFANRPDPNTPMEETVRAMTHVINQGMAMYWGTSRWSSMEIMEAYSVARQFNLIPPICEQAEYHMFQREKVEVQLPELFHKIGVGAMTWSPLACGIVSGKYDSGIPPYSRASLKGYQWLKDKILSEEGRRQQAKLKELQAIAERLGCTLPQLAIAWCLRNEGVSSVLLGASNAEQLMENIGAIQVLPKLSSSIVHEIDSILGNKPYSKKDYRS
# [5] = molecular target: Voltage-gated potassium channel subunit beta-2 (Rattus norvegicus) (UniProt P62483); experiment: KvBeta positive modulators, primary screen, biochemical, NADPH fluorescence (AID 623;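 active = NADPH fluorescence slope more negative than the mean of all samples by about 3 SD, 99.7% confidence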;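 also: fluorescence intensity change per second fitted from 20 to 320 s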); conditions: Recombinant KvBeta, NADPH fluorescence decrease slope, 10 min; at 10 µM; stronger effect = lower value
# [6] = molecular target: Alpha-2C adrenergic receptor (Homo sapiens) (UniProt P18825); experiment: modulators of alpha2C/GIRK thallium flux, primary screen, cell-based, HEK293 alpha2C/GIRK1/2 (AID 624;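 active = fluorescence slope after compound addition differing from the mean of all screened samples at 99.7% confidence, in either direction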;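 also: slope of fluorescence ratio to pre-addition baseline per second over 15 to 24 s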); conditions: thallium flux BTC fluorescence, at 10 µM, actives lie on both sides
# Alpha-2C adrenergic receptor (Homo sapiens), sequence (P18825 whole entry, looked up): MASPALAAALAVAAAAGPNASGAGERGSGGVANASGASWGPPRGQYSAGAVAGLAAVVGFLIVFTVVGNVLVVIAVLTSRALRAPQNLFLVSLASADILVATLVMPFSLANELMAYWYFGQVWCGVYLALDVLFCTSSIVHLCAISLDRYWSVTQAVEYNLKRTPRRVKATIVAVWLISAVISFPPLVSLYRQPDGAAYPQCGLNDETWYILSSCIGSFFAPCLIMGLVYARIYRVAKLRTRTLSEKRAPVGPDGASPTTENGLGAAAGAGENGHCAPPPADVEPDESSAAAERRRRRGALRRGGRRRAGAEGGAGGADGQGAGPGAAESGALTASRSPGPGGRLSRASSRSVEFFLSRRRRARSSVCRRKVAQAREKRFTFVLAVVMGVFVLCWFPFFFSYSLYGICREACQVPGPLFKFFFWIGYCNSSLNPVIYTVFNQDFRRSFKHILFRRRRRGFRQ
# [7] = inhibitors of Sendai virus-induced IRF3 signaling, primary screen, TLR/RLR signaling modifier project, cell-based, Sendai virus stimulus, luciferase, 10K MLSCN set (AID 602276); conditions: HEK293 RL24 IRF3 luciferase reporter, at 10 µM, stronger effect = higher value;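 also: firefly luciferase from ISG56 promoter only with Renilla not read in this screen; 0% = Sendai virus plus DMSO and 100% = medium plus DMSO without virus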
# [8] = inhibitors of poly I:C-induced TLR3 signaling, primary screen, cell-based, poly I:C stimulus, luciferase, 10K MLSCN set (AID 602277;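 active = inhibition of the reporter signal at or above 50%; inactive = inhibition below 50%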); conditions: HEK293-TLR3 RL24 IRF3 luciferase reporter, at 10 µM, stronger effect = higher value
compound,measurement,setting,value
Cc1ccc(-c2nnc3c4ccccc4c(C)nn23)cc1S(=O)(=O)N1CCN(C)CC1,cell count,[1],640
same,inhibition,[1],7.2% (inactive)
same,inhibition of aggregation,[2],3.8% (inactive)
same,nuclei count,[2],96.2%
same,inhibition,[3],11.3% (inactive)
same,nuclei count,[3],81.2%
same,fluorescence slope,[4],-0.592 (inactive)
same,NADPH fluorescence slope,[5],-2.9e-05 (inactive)
same,slope,[6],0.00436 (inactive)
same,inhibition,[7],13.3% (inactive)
same,inhibition,[8],30.7% (inactive)
CC1CCCN(S(=O)(=O)c2ccc(C(=O)Nc3nnc(-c4ccccc4Cl)o3)cc2)C1 (centres undefined),cell count,[1],687
same,inhibition,[1],-2.8% (inactive)
same,inhibition of aggregation,[2],10.5% (inactive)
same,nuclei count,[2],111%
same,inhibition,[3],-16.5% (inactive)
same,nuclei count,[3],110%
same,fluorescence slope,[4],-0.468 (inactive)
same,NADPH fluorescence slope,[5],-2.3e-05 (inactive)
same,slope,[6],0.0065 (inactive)
same,inhibition,[7],22.7% (inactive)
same,inhibition,[8],25.9% (inactive)
COc1ccccc1C1/C(=C(/O)c2ccccc2)C(=O)C(=O)N1CC(C)C (centres undefined),cell count,[1],430
same,inhibition,[1],-3.3% (inactive)
same,inhibition of aggregation,[2],-2% (inactive)
same,nuclei count,[2],112%
same,inhibition,[3],-43.1% (inactive)
same,nuclei count,[3],124%
same,fluorescence slope,[4],-0.629 (inactive)
same,NADPH fluorescence slope,[5],-2.2e-05 (inactive)
same,slope,[6],0.00652 (inactive)
same,inhibition,[7],11.4% (inactive)
same,inhibition,[8],20.6% (inactive)
CCOc1ccc2oc(-c3ccccc3)c(C(=O)N3CCN(CCO)CC3)c2c1,cell count,[1],649
same,inhibition,[1],-14.6% (inactive)
same,inhibition of aggregation,[2],2.8% (inactive)
same,nuclei count,[2],89.6%
same,inhibition,[3],-37.2% (inactive)
same,nuclei count,[3],112%
same,fluorescence slope,[4],-0.584 (inactive)
same,NADPH fluorescence slope,[5],1.9e-05 (inactive)
same,slope,[6],0.00775 (inactive)
same,inhibition,[7],15.9% (inactive)
same,inhibition,[8],34% (inactive)
COc1ccc(C(=O)NCc2nnc(SC)n2C2CCCCC2)cc1,cell count,[1],591
same,inhibition,[1],-2.4% (inactive)
same,inhibition of aggregation,[2],-1.1% (inactive)
same,nuclei count,[2],96%
same,inhibition,[3],-35.7% (inactive)
same,nuclei count,[3],101%
same,fluorescence slope,[4],-0.521 (inactive)
same,NADPH fluorescence slope,[5],-3.9e-05 (inactive)
same,slope,[6],0.00737 (inactive)
same,inhibition,[7],18.8% (inactive)
same,inhibition,[8],26% (inactive)
CN1C(=S)SC(C)(NO)C1(C)C (centres undefined),cell count,[1],446
same,inhibition,[1],6.5% (inactive)
same,inhibition of aggregation,[2],7.3% (inactive)
same,nuclei count,[2],78.4%
same,inhibition,[3],2.9% (inactive)
same,nuclei count,[3],107%
same,fluorescence slope,[4],-0.479 (inactive)
same,NADPH fluorescence slope,[5],-0.000139 (active)
same,slope,[6],0.00444 (inactive)
same,inhibition,[7],15.4% (inactive)
same,inhibition,[8],16% (inactive)
Cc1cccc(-n2ncc3c(N)ncnc32)c1,cell count,[1],622
same,inhibition,[1],9.1% (inactive)
same,inhibition of aggregation,[2],-51.6% (inactive)
same,nuclei count,[2],6%
same,inhibition,[3],-12.6% (inactive)
same,nuclei count,[3],110%
same,fluorescence slope,[4],-0.596 (inactive)
same,NADPH fluorescence slope,[5],-2.7e-05 (inactive)
same,slope,[6],0.0039 (inactive)
same,inhibition,[7],-20.5% (inactive)
same,inhibition,[8],-80.6% (inactive)
C#CC1(O)CC(C)N(C)C(C)C1 (centres undefined),cell count,[1],266
same,inhibition,[1],-0.3% (inactive)
same,inhibition of aggregation,[2],41.8% (active)
same,nuclei count,[2],71.2%
same,inhibition,[3],-76% (inactive)
same,nuclei count,[3],186%
same,fluorescence slope,[4],-0.606 (inactive)
same,NADPH fluorescence slope,[5],3.5e-06 (inactive)
same,slope,[6],0.00632 (inactive)
same,inhibition,[7],11% (inactive)
same,inhibition,[8],17.2% (inactive)
Cc1cc(C)nc(NS(=O)(=O)c2ccc(NC(=O)Cn3c(=O)oc4ccccc43)cc2)n1,cell count,[1],490
same,inhibition,[1],0.5% (inactive)
same,inhibition of aggregation,[2],26% (inactive)
same,nuclei count,[2],63.8%
same,inhibition,[3],-31.3% (inactive)
same,nuclei count,[3],122%
same,fluorescence slope,[4],-0.577 (inactive)
same,NADPH fluorescence slope,[5],-4.3e-06 (inactive)
same,slope,[6],0.00665 (inactive)
same,inhibition,[7],9.3% (inactive)
same,inhibition,[8],25.4% (inactive)
Nc1ccc(-c2ccc(N)cc2C(F)(F)F)c(C(F)(F)F)c1,cell count,[1],510
same,inhibition,[1],-15.4% (inactive)
same,inhibition of aggregation,[2],-0.4% (inactive)
same,nuclei count,[2],96.5%
same,inhibition,[3],-3.6% (inactive)
same,nuclei count,[3],101%
same,fluorescence slope,[4],-0.446 (inactive)
same,NADPH fluorescence slope,[5],-9.4e-05 (inactive)
same,slope,[6],0.00482 (inactive)
same,inhibition,[7],16.9% (inactive)
same,inhibition,[8],24% (inactive)
Cc1nn(-c2ccccc2)c2c1C(O)n1c(nc3ccccc31)S2 (centres undefined),cell count,[1],453
same,inhibition,[1],2.5% (inactive)
same,inhibition of aggregation,[2],8.2% (inactive)
same,nuclei count,[2],83%
same,inhibition,[3],-10.2% (inactive)
same,nuclei count,[3],100%
same,fluorescence slope,[4],-0.466 (inactive)
same,NADPH fluorescence slope,[5],-0.000266 (inactive)
same,slope,[6],0.00554 (inactive)
same,inhibition,[7],14% (inactive)
same,inhibition,[8],28.4% (inactive)
c1ccc(-c2nc3nonc3c3nc4ccccc4n23)cc1,cell count,[1],333
same,inhibition,[1],-12.4% (inactive)
same,inhibition of aggregation,[2],1.1% (inactive)
same,nuclei count,[2],95.8%
same,inhibition,[3],-40.9% (inactive)
same,nuclei count,[3],94.2%
same,fluorescence slope,[4],-0.244 (inactive)
same,NADPH fluorescence slope,[5],-2.9e-05 (inactive)
same,slope,[6],0.00529 (inactive)
same,inhibition,[7],9.01% (inactive)
same,inhibition,[8],-7.48% (inactive)
CC(=O)CCc1ccc(OCCCCn2cncn2)cc1,cell count,[1],513
same,inhibition,[1],6.8% (inactive)
same,inhibition of aggregation,[2],15.6% (inactive)
same,nuclei count,[2],92.1%
same,inhibition,[3],-58.4% (inactive)
same,nuclei count,[3],116%
same,fluorescence slope,[4],-0.625 (inactive)
same,NADPH fluorescence slope,[5],-1.7e-05 (inactive)
same,slope,[6],0.00807 (inactive)
same,inhibition,[7],1.5% (inactive)
same,inhibition,[8],-5.67% (inactive)
CC1=C(C(=O)N2CCOCC2)C(c2ccsc2)C2=C(CCCC2=O)N1 (centres undefined),cell count,[1],326
same,inhibition,[1],-25.2% (inactive)
same,inhibition of aggregation,[2],2.7% (inactive)
same,nuclei count,[2],99.6%
same,inhibition,[3],-11.7% (inactive)
same,nuclei count,[3],110%
same,fluorescence slope,[4],-0.408 (inactive)
same,NADPH fluorescence slope,[5],-4.5e-05 (inactive)
same,slope,[6],0.00554 (inactive)
same,inhibition,[7],19.4% (inactive)
same,inhibition,[8],20.8% (inactive)
